Compound activity deposited in PubChem BioAssay by Broad Institute.
Vif inh: HIV Vif inhibition | HEK293T cells, Vif self-association by quenched fluorescence, imaging, 24 h | inhibition, % at 7.49 µM | hit rate 0.35% among 340,000; in the data active = inhibition above about 50%, passing the limit was not always enough; inconclusive = no clear call, values can overlap the other calls; inactive = below about 31%
MITF act: activators of MITF-driven TRPM1 promoter activity in SK-MEL-5 cells | SK-MEL-5 TRPM1-promoter luciferase, 24 h; % of positive control, neutral wells = 0 | activation, % at 12.5 µM | hit rate 0.75% among 300,000;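 active = mean activation of at least 80% with every replicate also reaching 80%; inconclusive = mean reaches 80% but some replicate falls short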
PfHsp90 set2: growth inhibition of yeast expressing Plasmodium Hsp90; S. cerevisiae expressing PfHsp90, BacTiter-Glo ATP, 48 h; yeast lacking PDR1 and PDR3 efflux regulators; inhibition, % at 9.4 µM; hit rate 0.32% among 310,000; AID 504621;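 active = every replicate shows inhibition above about 80%, whatever the replicate mean, limit read from the data; inconclusive = mean inhibition reaches the set limit but some replicate falls short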
esBAF inh: SWI/SNF esBAF complex inhibition; reporter increase, % at 12.5 µM; mouse ES cells, Bmi1-luciferase knock-in reporter, 24 h; 100% = twice the neutral-well signal; AID 602393; hit rate 2% among 350,000; in the data active = activation above about 40%; inconclusive = no clear call, values can overlap the other calls;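 note: a rise in the Bmi1 reporter signal indicates esBAF inhibition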
Wnt act: activators of Wnt/beta-catenin signaling; Wnt/beta-catenin reporter cell assay, activator, plate reader; activation, % at 9.35 µM; hit rate 1.2% among 300,000; AID 743398; in the data active = activation above about 30%, passing the limit was not always enough; inconclusive = no clear call, values can overlap the other calls
Glyco luc inh: N-linked glycosylation inhibition | D54 ERlucT glycosylation luciferase reporter, 24 h; percent of 100 nM tunicamycin response | reporter increase, % at 12.5 µM | hit rate 0.23% among 360,000;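 active = mean luciferase reporter signal, scaled so untreated is 0 and the glycosylation-blocking control 100, at or above a set limit in every replicate; inconclusive = mean reaches the limit but not every replicate does; inactive = mean below the limit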;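 note: luciferase carries N-glycosylation sites so blocking glycosylation raises the light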
A number is an active result; . = inactive; ? = inconclusive; / = not tested or not shown. Most compounds without a hit are left out; they make up all but 3% or so of the library.

SMILES | Vif inh | MITF act | PfHsp90 set2 | esBAF inh | Wnt act | Glyco luc inh
O=C(C[C@@H]1CC[C@@H]2[C@H](COC[C@@H](O)CN2Cc2ccncc2)O1)NCC1CC1 | / | / | / | . | / | /
C[C@@H]1CN([C@@H](C)CO)C(=O)Cc2cc(NC(=O)CCCCCC(=O)Nc3ccccc3N)ccc2O[C@@H]1CN(C)C(=O)Nc1ccc(C(F)(F)F)cc1 | / | / | / | . | / | /
CCOc1ccccc1NC(=O)C1CCCN(S(=O)(=O)c2cccc3cccnc23)C1 (stereo unspecified) | . | . | . | . | . | .
O=C(CN1C(=O)CSc2cc(S(=O)(=O)N3CCCCCC3)ccc21)NCCc1ccccc1 | . | . | . | / | / | .
C/C(=N\Nc1nccnc1Cl)c1ccc(O)cc1 | . | / | . | 41.6 | . | .
COc1ccc(S(=O)(=O)Nc2ccccc2OC)cc1NC(=O)c1cc2ccccc2oc1=O | . | 90.2 | . | / | / | .
COc1ccc(C(=O)CC(=O)c2ccccc2)cc1 | . | / | / | 70 | 83 | .
COc1ccc(NC(=O)CN(C)C(=O)c2cccc(Oc3ccccc3)c2)cc1 | . | . | . | . | . | .
CCOc1ccc2nc(NC(=O)CSc3ccc(Cl)cc3)sc2c1 | . | . | . | / | . | .
C=C(C)Cn1c(N(CCO)Cc2ccccc2)nc2c1c(=O)[nH]c(=O)n2C | . | / | / | . | . | .
COc1cc(CNc2ccc(N3CCOCC3)cc2)ccc1OCC(=O)NC(C)(C)C | . | . | . | . | . | .
C[C@H](C(=O)N(C)C[C@H]1OCc2ccccc2-c2ccccc2C(=O)N([C@@H](C)CO)C[C@@H]1C)c1ccccc1 | / | / | / | . | / | /
CC(=O)c1sc(Nc2nc3ccc(F)cc3s2)nc1C | / | . | . | / | 67.0 | /
CCOc1ccc2nc(NC(=O)CSCC(=O)Nc3cc(C)on3)sc2c1 | . | 103.8 | . | . | ? | .
Clc1ccc(-c2nnc(-c3ccccc3)o2)c(Cl)c1 | . | / | . | . | 38.8 | .
O=C(Nc1nc2ccccc2[nH]1)c1cccc(S(=O)(=O)N2CCOCC2)c1 | . | . | . | / | / | .
CCN1C(=S)SC(=O)C1=C1C=C(C)N(Cc2ccco2)C(C)=C1 | . | . | . | 72.0 | . | .
CN1C(=O)c2cc(NC(=O)c3cccc(F)c3)ccc2OC[C@@H]2O[C@@H](CC(=O)O)CC[C@@H]21 | / | / | / | . | / | /
COC(=O)c1ccc(N=NN2CCOCC2)cc1 | . | . | . | / | . | .
CCC1Oc2ccccc2N(CC(=O)NCCCN2CCCCC2C)C1=O (stereo unspecified) | . | . | . | . | / | .
O=C(Nc1nc2cc3c(cc2s1)OCO3)C1CC1 | . | . | . | / | . | .
CCCCCc1cc(=O)oc2c(C(CCN3CCCC(C)C3)c3ccc4c(c3)OCO4)c(OC)cc(OC)c12 (stereo unspecified) | . | . | . | . | . | .
CN(C)S(=O)(=O)c1ccc(NC(=O)COC(=O)C2COc3ccccc3O2)cc1 (stereo unspecified) | 67 | . | . | . | . | .
CN(C)c1ccc(NC(=O)c2ccc3nc[nH]c3c2)cc1 | . | . | . | 47.6 | . | .
O=C(NNC1=C(C(=O)C(F)(F)F)CCC1)c1ccccc1O | . | . | . | . | / | .
SMILES | Vif inh | MITF act | PfHsp90 set2 | esBAF inh | Wnt act | Glyco luc inh
COc1ccc(S(=O)(=O)N2CCN(Cc3cc4c(cc3Br)OCCO4)CC2)cc1 | . | / | . | . | . | .
COc1ccc(-c2nnc(-c3ccc(C)cc3)o2)cc1 | . | . | . | . | 35.4 | .
CCc1nnc(NC(=O)C2COc3ccccc3O2)s1 (stereo unspecified) | . | . | . | / | / | .
CC(C)C(=O)Nc1cccc(C(=O)Nc2nnc(C(C)C)s2)c1 | . | 91 | . | . | / | .
CC(C)NCCOc1cccc(Br)c1 | 56 | . | . | . | . | .
COc1ccc(/C=C/C(=O)Nc2ccccc2C(=O)N2CCCC2)cc1 | . | / | . | 56 | / | .
O=C(COC(=O)C12CC3CC(CC(O)(C3)C1)C2)Nc1ccc(Br)cc1F | . | 129.0 | . | . | ? | .
CN1C(=O)c2cccc3c(S(=O)(=O)Nc4ccccn4)ccc1c23 | . | . | . | / | / | 40.8
Cc1ccc(C(c2cc(Cl)c3cccnc3c2O)N2CCN(C)CC2)cc1 (stereo unspecified) | 54.0 | . | 106.6 | . | / | 43.3
CN(C)c1ccc(C=NNC(=S)Nc2ccc(F)cc2)cc1 | . | . | . | 59.0 | . | .
COCC(=O)N1[C@@H](CO)[C@@H]2c3ccccc3N(C)C[C@@H]21 | / | / | / | . | / | /
O=C(COC(=O)Cc1ccccc1F)Nc1ccc(SC(F)F)cc1 | . | . | . | / | . | .
CCCc1cc2c(=O)c(-c3ccccn3)coc2cc1OC | . | 116.0 | . | 99.6 | 53.4 | .
COCCNc1nc2cc(-c3ccc(C)cc3)sc2c(=O)n1C | . | / | / | 55 | . | .
O=C(/C=C/c1ccccc1)Nc1cccc(C(=O)NCc2ccccc2)c1 | / | / | / | / | . | /
N#CC1C(=O)NC(N2CCN(c3ccccc3)CC2)=NC12CCCCC2 (stereo unspecified) | . | / | / | . | . | .
O=C1CCCN1CCCNc1ncnc2c1cnn2-c1ccc(Cl)cc1 | . | . | . | 42.4 | . | .
O=[N+]([O-])c1cc(-n2cnnn2)ccc1N1CCC(Cc2ccccc2)CC1 | 78.2 | . | 104.1 | . | / | .
N#C/C(=N\Nc1ccccc1[N+](=O)[O-])C(=N)N1CCCCC1 | . | . | . | 51 | 54 | .
COc1cc2cc(CN(CCc3ccccc3C)C(=S)NCCCN3CCOCC3)c(=O)[nH]c2cc1OC | . | . | . | / | 50.3 | .
CCc1ccc(NC(=S)N2CCCC2)cc1 | . | . | . | 49 | . | .
Cc1nc2ccc(NC(=O)N(C(C)C)C(C)C)cc2s1 | . | / | . | 44.4 | / | .
Cc1ccc(/C=N/Nc2nc3ccccc3s2)o1 | . | . | . | / | 35.2 | .
CC(C)(C)C(=O)Nc1nnc(SCC(=O)Nc2nccs2)s1 | . | . | . | . | . | .
O=C(O)C1(S(=O)(=O)CCC(F)=C(F)F)CC1 | . | . | . | / | . | .
SMILES | Vif inh | MITF act | PfHsp90 set2 | esBAF inh | Wnt act | Glyco luc inh
Cc1[nH]n(-c2cccc(Cl)c2)c(=O)c1C=NCC(C)C | . | 111 | / | / | . | .
CCc1ccc(NC(=O)C2C3/C=C\CCCCC32)cc1 (stereo unspecified) | . | 94 | / | 61 | / | .
COc1ccc2cc(CN(CC3CCCO3)C(=O)Nc3ccccc3)c(=O)[nH]c2c1 (stereo unspecified) | . | . | . | / | . | .
COc1ccc(OCc2cc(C(=O)N(C)CC3CCCCO3)no2)c(Cl)c1 (stereo unspecified) | . | . | . | 41.4 | . | .
Cc1ccc(C(=O)Nc2nc3c(s2)CCCC3)o1 | . | . | . | . | 57 | .
Cc1cc(C)cc(C(=O)N2CCN=C2c2ccccc2)c1 | . | . | . | / | . | .
CC(C)Cc1nc2oc3c(NCC4CCCO4)ncnc3c2c2c1CCC2 (stereo unspecified) | . | . | . | . | / | .
